Publication PMC4336329 (PLoS ONE, 2015)
Screen size: about 310,000 compounds; about 14,000 (4.5%) showed an effect of 50% or more. The effect is printed as a negative number. Shown is part of a subset that was picked to be rich in strong results.

Biological target: human ether-à-go-go-related gene (hERG) potassium channel (human, UniProt Q12809)
Assay: primary screen, population patch clamp on CHO cells stably expressing hERG; higher = less effect of the substance
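Note: peak tail current of the secondary pulse compared with the same well before compound.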

Sequence of human ether-à-go-go-related gene (hERG) potassium channel (Q12809 whole entry, looked up): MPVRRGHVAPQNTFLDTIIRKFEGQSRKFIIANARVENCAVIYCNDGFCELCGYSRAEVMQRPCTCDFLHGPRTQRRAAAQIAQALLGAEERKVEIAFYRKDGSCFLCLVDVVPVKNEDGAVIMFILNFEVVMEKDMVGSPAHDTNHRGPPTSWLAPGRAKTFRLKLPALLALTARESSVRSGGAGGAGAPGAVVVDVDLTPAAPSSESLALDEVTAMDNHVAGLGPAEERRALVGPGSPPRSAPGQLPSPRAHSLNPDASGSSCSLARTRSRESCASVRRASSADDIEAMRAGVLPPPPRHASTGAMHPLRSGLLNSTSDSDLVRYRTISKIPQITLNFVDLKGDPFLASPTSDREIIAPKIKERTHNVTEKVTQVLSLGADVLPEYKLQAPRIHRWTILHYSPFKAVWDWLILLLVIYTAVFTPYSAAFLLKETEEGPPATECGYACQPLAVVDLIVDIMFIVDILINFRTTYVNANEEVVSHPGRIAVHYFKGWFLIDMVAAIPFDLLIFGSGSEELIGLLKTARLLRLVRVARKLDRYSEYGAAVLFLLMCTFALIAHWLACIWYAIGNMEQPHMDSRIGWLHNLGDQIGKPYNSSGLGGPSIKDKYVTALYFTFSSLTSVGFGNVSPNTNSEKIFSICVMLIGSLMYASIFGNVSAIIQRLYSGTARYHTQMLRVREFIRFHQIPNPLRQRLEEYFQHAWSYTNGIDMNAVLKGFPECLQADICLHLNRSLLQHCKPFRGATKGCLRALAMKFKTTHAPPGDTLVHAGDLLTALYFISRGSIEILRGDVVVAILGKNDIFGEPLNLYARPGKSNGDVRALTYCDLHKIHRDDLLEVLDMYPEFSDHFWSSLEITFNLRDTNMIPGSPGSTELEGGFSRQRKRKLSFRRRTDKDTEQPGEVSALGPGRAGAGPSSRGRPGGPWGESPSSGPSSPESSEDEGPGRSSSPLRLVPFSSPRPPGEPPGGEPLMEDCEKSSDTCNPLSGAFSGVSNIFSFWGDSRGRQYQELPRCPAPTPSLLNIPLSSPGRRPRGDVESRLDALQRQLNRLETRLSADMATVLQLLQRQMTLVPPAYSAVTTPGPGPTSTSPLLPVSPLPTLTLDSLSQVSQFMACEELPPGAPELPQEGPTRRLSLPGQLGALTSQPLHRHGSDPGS

Row | Compound | hERG current change (%, negative = inhibition) at 10uM
1 | Cc1ccc(C(=O)N2N=C(c3ccc(NS(C)(=O)=O)cc3)CC2c2cccs2)cc1 (stereo not drawn) | -23.1%
2 | COc1cc(O)c(C(CCN2CCOCC2)c2ccc3c(c2)OCO3)c(OC)c1 (stereo not drawn) | -59.5%
3 | O=P(O)(c1ccccc1)c1ccccc1O | -7.16%
4 | O=C(Nc1ccc(S(=O)(=O)Nc2nccs2)cc1)c1cc(-c2ccncc2)nc2ccccc12 | 10.1%
5 | CCc1ccccc1NC(=S)N1CCC(C(=O)c2ccc(F)cc2)CC1 | -63%
6 | O=C(COc1ccccc1Br)N1CCN(C(=O)c2cccs2)CC1 | -32.2%
7 | COc1ccc(C2=NN(CN3C(=O)C(=O)c4ccccc43)C(c3ccc(OC)cc3)C2)cc1 (stereo not drawn) | 9.84%
8 | Cc1nnsc1C(=O)N1CCCC(N2CCN(c3cccc(C(F)(F)F)c3)CC2)C1 (stereo not drawn) | -26.8%
9 | CCN1CCN(CCC(=O)Nc2ccc(F)c(F)c2)CC1 | -17.1%
10 | C=CCc1ccc(OC)c(OC)c1 | 23.8%
11 | CCOC(=O)c1nnn2c1nc(N1CCN(c3ccccc3)CC1)c1ccccc12 | -62.4%
12 | COC(=O)c1c(NC(=O)CCS(=O)(=O)c2ccccc2)sc2c1CCN(C)C2.Cl | -48%
13 | O=C(NN1C(=O)c2ccccc2NC1c1ccco1)c1ccccc1 (stereo not drawn) | -0.469%
14 | COc1cc2c(C(=O)N3CCN(c4cccc(Cl)c4)CC3)cn(C)c(=O)c2cc1OC | -53.1%
15 | COc1cc(-c2csc(C)n2)ccc1O | 8.67%
16 | O=C(c1ccco1)N1CCC(c2nc(-c3ccccc3Cl)no2)CC1 | -11.5%
17 | O=C(NCCc1cccc(C(F)(F)F)c1)C1CCC(=O)N(C2CC2)C1 (stereo not drawn) | 3.12%
18 | COc1ccc(N2C(=O)CC(NCc3cccc(F)c3)C2=O)cc1 (stereo not drawn) | -13.3%
19 | O=c1[nH]n2cc(-n3cc([N+](=O)[O-])cn3)cnc2c1Br | 10.6%
20 | CC(C)(C)c1ccc(OCCCNC2CCCC2)cc1.O=C(O)C(=O)O | -54.5%
21 | CCCNS(=O)(=O)c1ccc(OCC(=O)N2CCN(Cc3ccc4c(c3)OCO4)CC2)cc1 | -32%

Row | Compound | hERG current change (%, negative = inhibition) at 10uM
22 | O=C(CSc1ncnc2c1oc1ccccc12)NCc1ccco1 | -12.4%
23 | Cn1c(N)c(C(=O)COC(=O)CCCOc2ccc(Cl)cc2Cl)c(=O)n(C)c1=O | -12.2%
24 | N#Cc1ccc(OCC(=O)N2CCN(S(=O)(=O)c3cccs3)CC2)cc1 | -72.1%
25 | O=C(/C=C/c1cn(-c2ccccc2)nc1-c1cccnc1)N1CCCCC1 | -49.7%
26 | Cc1cc(=O)[nH]c(N2CCN(Cc3ccccc3)CC2)n1 | -2.95%
27 | CNC(=O)[C@@H]1C[C@H]1[C@@H](NC(=O)OCc1ccccc1)c1ccccc1 | -48.3%
28 | O=[N+]([O-])c1ccc(C(O)CSC(=S)N2CCCCC2)cc1 (stereo not drawn) | -3.13%
29 | COc1ccc(CCNC(=O)c2cnccn2)cc1 | 10.8%
30 | Cc1ccc(C)c(CN2CCC(CNC(=O)Nc3ccc(Cl)cc3)CC2)c1 | -68.6%
31 | C=C(C)c1cccc(C(C)(C)NC(=O)N2CCN(c3ncccn3)CC2)c1 | 0.0429%
32 | O=C(c1cccs1)N1CCN(c2ncc(C(F)(F)F)cc2Cl)CC1 | -65%
33 | Cc1ccc(CN=c2c([N+](=O)[O-])nn(-c3cccc(C)c3)n2O)cc1 | -32.7%
34 | CCc1cc(C(=O)N2CCCC(CCC(=O)N3CCN(c4ccccn4)CC3)C2)no1 (stereo not drawn) | -17.4%
35 | Cc1cc(C)n(-c2ccc(C(F)(F)F)cc2[N+](=O)[O-])n1 | 1.78%
36 | CCN(CCn1cccn1)C(=O)CCc1nnc(-c2ccc3c(c2)OCO3)o1 | -5.68%
37 | CN(C)CCCNC(=O)c1cc2sc3ccccc3c2s1.Cl | -64.7%
38 | COc1ccccc1-c1coc2c(CN3CCCC(C)C3)c(O)ccc2c1=O (stereo not drawn) | -2.44%
39 | O=C(OCC(=O)N1CCN(C(=O)c2ccco2)CC1)c1ccccc1NCCO | 12.6%
40 | O=C(CCc1nnc2ccc(N3CCC4(CC3)OCCO4)nn12)N1CCCCC1 | 16.7%
41 | CCn1c(=O)cc(OCC(=O)O)c2ccccc21 | 10.6%
42 | COCCOC(=O)C1=C(C)NC2=C(C(=O)CCC2)C1c1ccc2c(c1)OCO2 (stereo not drawn) | -49.6%

Row | Compound | hERG current change (%, negative = inhibition) at 10uM
43 | C=CCc1ccc(OCCCCNC2CCCC2)c(OC)c1.O=C(O)C(=O)O | -39.9%
44 | CC1CCC(C(C)C)C(OC(=O)COC(=O)c2cccn2C)C1 (stereo not drawn) | 16.1%
45 | COc1cccc(N2CCN(c3ccc4nnc(CCC(=O)Nc5ccccc5OC)n4n3)CC2)c1 | -62.6%
46 | O=S(=O)(c1ccccc1)N1CCN(C/C=C/c2ccccc2)CC1 | -22%
47 | O=C(O)CSc1nc(-c2ccccc2)nc2c1CCCC2 | 12.8%
48 | COc1ccccc1P(=O)(c1ccccc1)c1ccccc1NC(C)=O (stereo not drawn) | 14.3%
49 | O=C1OC(CO)CN1Cc1ccccc1 (stereo not drawn) | 12.3%
50 | O=C(c1cccc(Cl)c1)C1CCCN(Cc2cccc3cnccc23)C1 (stereo not drawn) | -32.7%
51 | COc1ccc(/C=N/N=C/c2ccc(OC)c(O)c2)cc1O | 23.2%
52 | COc1cccc(N2CCN(C(=O)CCSCc3ccccc3F)CC2)c1 | -57.9%
53 | CCC(Oc1ccccc1)C(=O)Nc1ccc(C)c(S(=O)(=O)N2CCOCC2)c1 (stereo not drawn) | -18%
54 | CCOc1ccc(NC(=O)CN(C)C(=O)c2ccc(NC3CC3)c([N+](=O)[O-])c2)cc1OCC | -59%
55 | CCOC(=O)C1(CCOc2ccccc2)CCN(Cc2ccc(OCC)c(CO)c2)CC1 | -79.5%
56 | Cc1cc(-c2ccccc2)n(-c2ccc(C(=O)N3CCN(c4ncccn4)CC3)cc2)n1 | -56.4%
57 | CSCC(NS(=O)(=O)c1ccc(C)cc1)C(=O)O (stereo not drawn) | 8.98%
58 | CCCCN(C(=O)CCC(=O)Nc1cc(C)on1)C(C(=O)NC(C)(C)CC)c1cccc(OC)c1OC (stereo not drawn) | 1.4%
59 | COc1ccc(-c2c[n+](CC(=O)c3cccs3)c3n2CCC3)cc1.[Br-] | 10.4%
60 | CC(C)(C)n1nnnc1C(c1cccnc1)N1CCN(C2CCCCC2)CC1 (stereo not drawn) | -2.19%
61 | O=C(NCc1ccco1)C1CCN(C(=O)c2cc3sccc3n2Cc2ccc(F)cc2)CC1 | -68.5%
62 | COc1ccc(C(=O)c2c3ccc(C(F)(F)F)cc3[n+]([O-])n2CCCC(N)=O)cc1 | -51.6%
63 | COc1ccc(/C=C2\S/C(=N/S(=O)(=O)c3cccs3)NC2=O)cc1 | 8.45%

Row | Compound | hERG current change (%, negative = inhibition) at 10uM
64 | COc1ccc(C)cc1NS(=O)(=O)c1ccc2c(c1)CCN2C(C)=O | -17.2%
65 | CC(=O)Nc1cccc(NC(=O)c2ccco2)c1 | -4.69%
66 | CC1(C)Cc2c(sc3c2C2=NCCN2C=N3)CS1.Cl | -16.3%
67 | CCC1CSC(Nc2ccc(C(=O)/C=C/c3ccc(Br)cc3)cc2)=N1 (stereo not drawn) | 0.372%
68 | Cc1cc(Cl)ccc1OCC(=O)N/N=C1\CCCc2ccccc21 | -0.309%
69 | COC(=O)c1sccc1NC(=S)Nc1cc(OC)ccc1OC | 30.4%
70 | CSCc1ccc(C(=O)NC2CC(C)(C)Cc3c2cnn3-c2ccc(F)cc2)o1 (stereo not drawn) | -56.5%
71 | Cc1cc(=O)[nH]c2nnc(-c3ccc(Br)cc3)n12 | 5.99%
72 | O=C(NC(=S)Nc1ccccc1[N+](=O)[O-])c1ccccc1 | 6.17%
73 | COc1ccc(CC(=O)NCC2CCCN(Cc3ccccc3OC)C2)cc1 (stereo not drawn) | 10.5%
74 | CC1(c2nnc(-c3ccccc3)o2)CC(c2c(Cl)cccc2Cl)=NO1 (stereo not drawn) | 23.4%
75 | Cc1cc(NCCO)c2ccccc2n1.Cl | 6.81%
76 | Cc1ccccc1OCC(O)CN1CCN(CC(O)COc2ccccc2C)C(C)C1.O=C(O)C(=O)O (stereo not drawn) | -70.8%
77 | CC1CCCCN1Cc1c(O)ccc2c(=O)c(-c3ccc(Cl)cc3)coc12 (stereo not drawn) | -69.1%
78 | COc1ccc(N2C3=[N+](CC2(C)O)c2ccccc2CC3)cc1.[Br-] (stereo not drawn) | -44.3%
79 | O=C(CSC1=Nc2ccccc2C2=NC(CC(=O)NCc3ccco3)C(=O)N12)NCc1ccco1 (stereo not drawn) | 7.61%
80 | CCCCN(C)Cc1c(C)[nH]c2ccccc2c1=O | -2.26%
81 | Cc1cc(=O)cc(C)n1-c1ccc(F)cc1F | 0.384%
